Inhibition data for 19 compounds are collected here from PubChem BioAssay AID1879 (The Scripps Research Institute Molecular Screening Center, 2009).

SMILES strings stand for the structures. The list shows a part of the results. Values without a mark were called inactive. Active and inactive are the calls of the source. Cut-off read from the data, not from the text of the source: active = inhibition above about 13%; inactive = the rest.

For this test, the system named is SARS coronavirus 3C-like protease (3CLpro). As to the kind of experiment: confirmation of SARS coronavirus 3C-like protease inhibitors, retest, confirmation, biochemical (AID 1879). Conditions: QFRET protease activity assay, at 6 µM, active compounds read high.
As for `CC(C)c1ccc(N(C(=O)c2ccco2)C(C(=O)NC2CCCC2)c2cccnc2)cc1` (centres undefined), the inhibition is 47.8% (active).
As for `C=C(C)COc1ccc(-c2n[nH]c(C)c2-c2ccccc2)c(O)c1`, the figure is 5.95%; as for `COc1ccccc1N(C(=O)Cn1nnc2ccccc21)C(C(=O)NCc1ccco1)c1ccc(C)o1` (centres undefined), 26.2% (active).
As for `C[C@@]12C(=O)N(c3cccc(Br)c3)C(=O)N1[C@H](c1ccc(Cl)cc1)[C@@H]1C(=O)N(C3CCCCC3)C(=O)[C@@H]12`, the figure is 15.9% (active); as for `Cc1ccc(OCC(=O)Nc2ccc(C(=O)O)cc2NC(=O)COc2ccc(C)c(C)c2)cc1C`, 8.89%.
For `COC(=O)c1cc(NC(=O)Cc2ccccc2[N+](=O)[O-])ccc1Cl`, the inhibition is 15% (active).
As for `O=C(c1cc(=O)c2ccccc2o1)N1CCN(c2ccccc2)CC1`, the figure is 12.2%; as for `O=Cc1cn(Cc2ccccc2)nc1-c1cccnc1`, 47.9% (active).
For the compound `O=C(O)c1ccc(NC(=O)c2cn(-c3ccccc3)nc2-c2ccc(Cl)cc2)cc1`, the inhibition was 6.65%.
For the compound `Cc1cccc2c1N(CCOc1ccccc1)C(=O)C2=O`, the inhibition was 19.1% (active).
The figure for `CC(=O)c1cc(-c2ccccc2)[nH]c1N1CCCC1` is 22.5% (active); for `CCC(C)(C)NC(=O)C(c1ccc(O)cc1)N(C(=O)Cn1nnc2ccccc21)c1ccc(NC(C)=O)cc1` (centres undefined) it is 25.6% (active); for `Cc1ccc(C(=O)NCCN2CCOCC2)cc1C` it is 0.81%.
As to `CCCCNC(=O)N(O)C1N(/N=C/c2ccc(N(C)C)cc2)C(=S)SC1(C)C` (centres undefined), the inhibition was -0.44%.
The figure for `O=C1C(=O)N(CC2COc3ccccc3O2)c2ccccc21` (centres undefined) is 23.1% (active); for `CN1CCN(CC(=O)Nc2cccc([N+](=O)[O-])c2)CC1` it is 1.01%.
In the case of `Cc1cccc(C(=O)Nc2nnc(Cc3c[nH]c4ccccc34)s2)c1`, the inhibition was 5.81%.
The figure for `O=C(NCc1ccccc1)c1ccc(S(=O)(=O)Nc2cccc(C(F)(F)F)c2)cc1` is 7.75%.
The figure for `COC(=O)COc1cccc2c(=O)n(CC(=O)NCc3ccccc3)ccc12` is 5.39%.

Usually inhibition stands for the relative decrease from the control value, in per cent.
